Laboratory results from PubChem BioAssay (Tox21).
Inconclusive results are not listed. Where a structure was tested more than once in an assay, its records may differ in their call. Active and inactive are the calls of the source. Calls come from the whole dose curve.

Biological target: 5-hydroxytryptamine receptor 2A (Homo sapiens) (UniProt P28223)
Assay: 5-hydroxytryptamine receptor 2A (HTR2A) small molecule agonists, cell-based qHTS assay (AID 1963587); note: nearly all actives have a fitted effect of over 30% in size
Conditions: HTR2A-CHO cells, calcium flux fluorescence, agonist mode; series mostly up to 76.8 µM; activation: at the top concentration
Source text: National Center for Advancing Translational Sciences [NCATS]
Division of Preclinical Innovation [DPI]
U.S. Environmental Protection Agency [EPA]
National Institutes of Environmental Health Sciences [NIEHS]
National Toxicology Program [NTP]
U.S. Food and Drug Administration [FDA]
The HTR2A receptor is a subtype of the 5-HT2 receptor that belongs to the serotonin receptor family and is a G protein-coupled receptor (GPCR). The HTR2A-CHO cell line stably expressing human 5-hydroxytryptamine receptor 2A (HTR2A) can be used for screening agonists of interactions between 5-HT2 and its ligands. The HTR2A-CHO calcium flux assay is a homogeneous fluorescence-based assay for detecting the intracellular calcium level using FDSS kinetic plate reader system.
HTR2A-CHO cells were dispensed at 2000 cells/3uL/well in 1536-well black-clear bottom plates using a Multidrop Dispenser. After the assay plates were incubated at a 37 C/5% CO2 incubator for 18 h, 3 uL of Dye Loading Buffer was transferred to the assay plate by a Flying Reagent Dispenser. The assay plates were incubated at 37 C for 1h. For agonist mode, 23 nL of compounds dissolved in DMSO, positive controls or DMSO only was transferred to the assay plate by a pin tool. The fluorescence intensity in the plates was measured using FDSS 7000EX kinetic plate reader for 2 min at 1 sec intervals.
% is set by controls: 0 for no effect and ±100 for the full control effect; potency is the fitted concentration of half-maximal effect.

Chain of 5-hydroxytryptamine receptor 2A (Homo sapiens) (P28223 whole entry, looked up): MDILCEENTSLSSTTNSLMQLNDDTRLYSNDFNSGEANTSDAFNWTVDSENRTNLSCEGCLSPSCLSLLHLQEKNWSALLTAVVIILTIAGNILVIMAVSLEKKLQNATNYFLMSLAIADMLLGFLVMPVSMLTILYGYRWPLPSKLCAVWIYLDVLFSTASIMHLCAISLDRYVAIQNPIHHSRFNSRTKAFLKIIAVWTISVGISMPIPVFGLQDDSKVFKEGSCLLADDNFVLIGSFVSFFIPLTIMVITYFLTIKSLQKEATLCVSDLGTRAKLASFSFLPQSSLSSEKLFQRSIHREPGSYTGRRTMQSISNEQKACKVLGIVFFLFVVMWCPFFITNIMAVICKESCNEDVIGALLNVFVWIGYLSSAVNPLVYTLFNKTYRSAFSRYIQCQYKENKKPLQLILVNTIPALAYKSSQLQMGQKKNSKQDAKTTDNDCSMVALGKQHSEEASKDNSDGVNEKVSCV

SMILES | activation | Potency
CNC(=O)c1c(I)c(NC(C)=O)c(I)c(C(=O)O)c1I | 1.42% [at 35.6 µM] (inactive) | –
COc1ccc2c(c1)CCCC2=O | -2.38% [at 35.6 µM] (inactive) | –
CC(O)Cn1cnc2c1c(=O)n(C)c(=O)n2C (stereo not given) | 0.775% [at 35.6 µM] (inactive) | –
CC(C)(C)NCC(O)COc1ccccc1OCC1CCCO1 (stereo not given) | -7.58% [at 35.6 µM] (inactive) | –
O=C(c1ccc2c(c1)C(=O)OC2=O)c1ccc2c(c1)C(=O)OC2=O | 0.0184% (inactive) | –
O=[N+]([O-])c1ccc(CCO)cc1 | 0.0116% (inactive) | –
OCc1c2ccccc2cc2ccccc12 | -4.48% (inactive) | –
CCCCCCCCC(=O)OCC | 4.25% (inactive) | –
Cc1ccccc1N=O | 2.05% (inactive) | –
CC(=O)Nc1c(I)cc(I)c(C(=O)O)c1I | -0.101% [at 35.6 µM] (inactive) | –
CC1(C)O[C@H]2CC(=O)OC[C@]23[C@H]2CC[C@@]4(C)[C@H](c5ccoc5)OC(=O)[C@H]5O[C@]54[C@]2(C)C(=O)C[C@@H]13 | -0.633% [at 35.6 µM] (inactive) | –
OCc1ccccc1O | -0.76% [at 35.6 µM] (inactive) | –
C/C=C/C(=O)CCCC | 2.33% (inactive) | –
CN1CCCC1 | -2.4% (inactive) | –
CCCOC(C(=O)OC1CCN(C)CC1)(c1ccccc1)c1ccccc1 | 8.7% [at 35.6 µM] (inactive) | –
CCOC(C)(C)C | -1.4% (inactive) | –
CCCCCCCCCOS(=O)(=O)O | -0.794% (inactive) | –
Cc1cccc(C)c1[N+](=O)[O-] | – | inactive
CCOC(OCC)C(=O)c1ccccc1 | -5.51% (inactive) | –
CC(=O)O[C@@H]1C[C@@H]2CC[C@@]1(C)C2(C)C | -4.71% (inactive) | –

SMILES | activation | Potency
CNC(=O)NC | 0.0634% (inactive) | –
CCOC(/C=C(\C)CCC=C(C)C)OCC | 1.16% (inactive) | –
Cc1ccc(-c2ccccc2C#N)cc1 | -5.6% [at 35.6 µM] (inactive) | –
CC(=O)N1CCN(c2ccc(O)cc2)CC1 | -3.12% [at 35.6 µM] (inactive) | –
CCOc1ccc2c(c1)C(C)=CC(C)(C)N2 | – | 54.7 µM (active) and inactive
Nc1ccc(Cl)c(N)c1 | – | inactive
CNc1ccccc1 | 0.0943% (inactive) | –
O=C1CCCCC1 | – | inactive
Nc1ccc(O)cc1 | – | inactive
CC(=O)CCC(C)C | -0.806% (inactive) | –
CNC1(C)C2CCC(C2)C1(C)C (stereo not given) | -1.26% [at 35.6 µM] (inactive) | –
CSCCC=O | – | inactive
CC(C)=C1CC[C@@H](C)CC1=O | -0.924% (inactive) | –
C/C(=C1\CCOC(=O)S1)N(C=O)Cc1cnc(C)nc1N | -9.46% [at 35.6 µM] (inactive) | –
NS(=O)(=O)c1cc2c(cc1Cl)NC(CC1CCCC1)NS2(=O)=O (stereo not given) | -14.8% [at 35.6 µM] (inactive) | –
O=C(O)c1cccc(C[C@@H]2COc3ccc(OCc4nc5cc(F)ccc5s4)cc3[C@@H]2O)c1 | -0.0052% (inactive) | –
CCOc1ccccc1C(N)=O | – | inactive
Cc1ccc(S(N)(=O)=O)cc1 | -6.29% (inactive) | –
C=C(C)C(=O)OCCCCCCCCCCCCC | -1.05% (inactive) | –
CCc1occc(=O)c1O | 2% (inactive) | –
